# Source: the supplement of paper PMC12494721
# Counter-ions that a name gives are not always drawn. Unmarked numbers belong to inactive results.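 The calls were made as follows: for the amine columns active = adjusted P below 0.05 in both replicates with a change the same way and a mean fold change under 0.8 or over 1.25; inactive = the rest.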
# Tested on: Ruminococcus gnavus DSM 108212
# Experiment: fold change of Tryptamine concentration vs plate DMSO controls (fold change (ratio)); higher = more amine produced, active = hit call of the paper (significant change in both replicates, either direction)
# Settings: incubation time: 27 h, anaerobic, 37 °C
# Procedure, shortened: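 Using LC–triple-quadrupole MS with dynamic MRM, amines were quantified against external calibration curves and corrected for drift within each batch. Samples were whole anaerobic mGAM cultures of four gut strains, grown 27 h at 37 °C from OD 0.1 before 1:1 dilution, extracted with cold acetonitrile/methanol containing 0.1% formic acid and centrifuged. Compounds were present at 20 µM final (sweeteners at 50 µM final). The numbers are fold changes versus plate DMSO controls, each the mean of 2 biological replicates.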
row,Compound,fold change of Tryptamine concentration
1,CNC(=C[N+](=O)[O-])NCCSCc1ccc(CN(C)C)o1 [Ranitidine hydrochloride] (20 µM),0.99
2,C/C(O)=C(\C#N)C(=O)Nc1ccc(C(F)(F)F)cc1 [Teriflunomide] (20 µM),1
3,Cc1ccsc1/C=C/C1=NCCCN1C [Morantel tartrate] (20 µM),0.918
4,CCCCOCCOCCOCc1cc2c(cc1CCC)OCO2 (20 µM),1.04
5,CC(C)C(=O)Nc1ccc([N+](=O)[O-])c(C(F)(F)F)c1 [Flutamide] (20 µM),1
6,N=c1nc(N2CCCCC2)cc(N)n1O [Minoxidil] (20 µM),1.01
7,C[C@]12CCC3=C4CCC(=O)C=C4CC[C@H]3[C@@H]1CC[C@@]2(O)CC#N [Dienogest] (20 µM),1.04
8,CN(Cc1cnc2nc(N)nc(N)c2n1)c1ccc(C(=O)N[C@@H](CCC(=O)O)C(=O)O)cc1 [Amethopterin] (20 µM),0.892
9,NC(=O)C1CO1 (centres undefined) [Glycidamide] (20 µM),0.988
10,O=C1[C@H]2CCCC[C@H]2C(=O)N1CCCCN1CCN(c2nsc3ccccc23)CC1 [Perospirone hydrochloride] (20 µM),0.767
11,C=C1[C@H](CO)[C@@H](O)C[C@@H]1n1cnc2c(=O)[nH]c(N)nc21 [Entecavir] (20 µM),0.999
12,O=c1n(CCCN2CCN(c3cccc(Cl)c3)CC2)nc2ccccn12 [Trazodone hydrochloride] (20 µM),0.809
13,CC(=O)Nc1nnc(S(N)(=O)=O)s1 [Acetazolamide] (20 µM),1.02
14,CCOC(=O)C1=C(C)NC(C)=C(C(=O)OC)C1c1cccc([N+](=O)[O-])c1 (centres undefined) [Nitrendipine] (20 µM),0.911
15,CCCSS/C(CCO)=C(/C)N(C=O)Cc1cnc(C)nc1N [Prosultiamine] (20 µM),1.09
16,CC(C)NCC(O)c1ccc(NS(C)(=O)=O)cc1 (centres undefined) [Sotalol hydrochloride] (20 µM),1.18
17,NC(=O)OCC(O)COc1ccc(Cl)cc1 (centres undefined) [Chlorphensin carbamate] (20 µM),0.995
18,C[C@]12CC[C@H]3[C@@H](CCC4=CC(=O)CC[C@@]43C)[C@@H]1CC[C@@H]2C(=O)CO [Deoxycorticosterone] (20 µM),1.03
19,OC(CCCN1CCCCC1)(c1ccccc1)c1ccccc1 [Diphenidol hydrochloride] (20 µM),0.963
20,Cc1cccc(Nc2ccncc2S(=O)(=O)NC(=O)NC(C)C)c1 [Torsemide] (20 µM),1.12

row,Compound,fold change of Tryptamine concentration
1,CCN(CC)C(=O)Nc1ccc(OCC(O)CNC(C)(C)C)c(C(C)=O)c1 (centres undefined) [Celiprolol hydrochloride] (20 µM),1.02
2,CC(NCCC(c1ccccc1)c1ccccc1)c1ccccc1 (centres undefined) [Fendiline hydrochloride] (20 µM),0.888
3,Oc1c(I)cc(Cl)c2cccnc12 [Clioquinol] (20 µM),0.628 (active)
4,CCCCC1=NC2(CCCC2)C(=O)N1Cc1ccc(-c2ccccc2-c2nnn[nH]2)cc1 [Irbesartan] (20 µM),0.947
5,CCc1ccc(C(=O)C(C)CN2CCCCC2)cc1 (centres undefined) [Eperisone Hydrochloride] (20 µM),0.954
6,CCn1cc(C(=O)O)c(=O)c2cc(F)c(N3CCNC(C)C3)c(F)c21 (centres undefined) [Lomefloxacin hydrochloride] (20 µM),1.03
7,CC(C)OC(=O)C(C)(C)Oc1ccc(C(=O)c2ccc(Cl)cc2)cc1 [Fenofibrate] (20 µM),1.05
8,CN1CCCN=C1/C=C/c1cccc(O)c1 [Oxantel pamoate] (20 µM),1.06
9,CO/N=C(\C(=O)N[C@@H]1C(=O)N2C(C(=O)[O-])=C(C[n+]3cccc4c3CCC4)CS[C@H]12)c1csc(N)n1 [Cefpirome sulfate] (20 µM),0.0828 (active)
10,C[C@H]1C[C@H]2[C@@H]3CCC4=CC(=O)C=C[C@]4(C)[C@@]3(F)[C@@H](O)C[C@]2(C)[C@@]1(O)C(=O)CO [Betamethasone] (20 µM),1.01
11,Cc1cc(NS(=O)(=O)c2ccc(N)cc2)no1 [Sulfamethoxazole] (20 µM),1.01
12,Fc1ccc(C(c2ccc(F)cc2)N2CCN(C/C=C/c3ccccc3)CC2)cc1 [Flunarizine dihydrochloride] (20 µM),0.851
13,CN1CCN(CCCN2c3ccccc3Sc3ccc(S(=O)(=O)N(C)C)cc32)CC1 [Thioproperazine dimesylate] (20 µM),0.963
14,Cn1c(=O)c2nc[nH]c2n(C)c1=O [Theophylline monohydrate] (20 µM),1.1
15,COC(=O)C1=C(C)NC(C)=C(C(=O)OC)C1c1ccccc1[N+](=O)[O-] [Nifedipine] (20 µM),1
16,O=C(NCc1ncc(C(F)(F)F)cc1Cl)c1c(Cl)cccc1Cl (20 µM),1.01
17,CC(=O)Oc1ccccc1C(=O)Nc1ncc([N+](=O)[O-])s1 [Nitazoxanide] (20 µM),0.045 (active)
18,CC(=O)CCCCn1c(=O)c2c(ncn2C)n(C)c1=O [Pentoxifylline] (20 µM),0.965
19,CN(C)CCc1c[nH]c2ccc(Cn3cncn3)cc12 [Rizatriptan benzoate] (20 µM),1.01
